Test results taken from PubChem BioAssay (Tox21).
Inconclusive results are not listed. Where a call stands in place of a potency, no number is given. Active and inactive are the calls of the source. The call rests on the fitted dose curve.

test: qHTS assay for small molecule agonists of the antioxidant response element (ARE) signaling pathway - cell viability counter screen (AID 743203); conditions: ARE-bla HepG2 viability, CellTiter-Glo luminescence, 16 h; series mostly up to 73.3 µM; further: nearly all actives have a fitted effect of over 55% in size
Summary of the method: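 HepG2 cells carrying ARE-driven beta-lactamase; 2,000 cells/well; 5 hrs plating; compound pinned from DMSO; 16 hrs 37C/5% CO2; CellTiter-Glo added; 30 min RT; luminescence.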

Row | Compound | Potency
1 | OCCC1CCCCN1 (configuration not stated) | inactive
2 | CC1(C)CCC(C)(C)c2cc(NC(=O)c3ccc(C(=O)O)cc3)ccc21 | inactive
3 | CC/C(=C\C(=N/O)C(N)=O)C(C)[N+](=O)[O-] (configuration not stated) | inactive
4 | Cl/C(=C\n1cncn1)c1ccc(Cl)cc1Cl | inactive
5 | CC(C)CC=O | inactive
6 | CCCCCCCCCO | inactive
7 | CN(C)CCCOc1nn(Cc2ccccc2)c2ccccc12 | inactive
8 | FC(F)(F)C(F)(F)C(F)(F)C(F)(F)C(F)(F)C(F)(F)CCI | inactive
9 | CN1CCC(=C2c3ccccc3C=Cc3ccccc32)CC1 | inactive
10 | O=C(Cl)c1c(Cl)cccc1Cl | inactive
11 | CC(=O)CC(=O)c1ccccc1 | inactive
12 | CC(=O)O[C@@H]1C(=O)O[C@@H]2[C@H]1OC(=O)[C@@H]2OC(C)=O | inactive
13 | C#CCOC(=O)[C@@H](C)Oc1ccc(Oc2ncc(Cl)cc2F)cc1 | inactive
14 | O=C(Nc1ccccc1)OCC(CN1CCCCC1)OC(=O)Nc1ccccc1 (configuration not stated) | inactive
15 | CN1CCN(C2=Nc3ccccc3Sc3ccc(Cl)cc32)CC1 | inactive
16 | O=C(CCN1CCN2CCCC2C1)N1c2ccccc2Sc2ccc(Cl)cc21 (configuration not stated) | inactive
17 | CCN(CC)CCc1nc(-c2ccccc2)no1 | inactive
18 | O=C(O)Cc1sc(-c2ccccc2)nc1-c1ccc(Cl)cc1 | inactive
19 | C[C@H](CCC(=O)O)[C@H]1CC[C@H]2[C@@H]3[C@H](O)C[C@@H]4C[C@H](O)CC[C@]4(C)[C@H]3CC[C@]12C | inactive
20 | CN(C(=O)CCCOc1ccc2[nH]c(=O)ccc2c1)C1CCCCC1 | inactive
21 | CN(c1nccc(=O)[nH]1)C1CCN(c2nc3ccccc3n2Cc2ccc(F)cc2)CC1 | inactive
22 | CC(C)CCCCCCOC(=O)c1ccc(C(=O)OCCCCCCC(C)C)c(C(=O)OCCCCCCC(C)C)c1 | inactive
23 | Cc1ccc2c(ccc3ccccc32)c1 | inactive
24 | CCCCOC(=O)/C=C\C(=O)OCCCC | inactive
25 | OC(CCN1CCCCC1)(c1ccccc1)C1CCCCC1 (configuration not stated) | inactive
26 | CC(=O)[C@@]1(O)CC[C@H]2[C@@H]3C[C@H](C)C4=CC(=O)CC[C@]4(C)[C@H]3CC[C@@]21C | inactive
27 | CC(C)(C)C(=O)OCOP(=O)(COCCn1cnc2c(N)ncnc21)OCOC(=O)C(C)(C)C | inactive
